Hits are enriched below; roughly 2.4% of the tested compounds scored in any of these assays.
D2 PAM-1 – positive allosteric modulators of human D2 dopamine receptor; potentiation, % (concentration not given with the values); DiscoveRx D2 beta-arrestin cells, luminescence, 90 min; 100% = 57 uM dopamine signal; actives 0.23% (n = 360,000); in the data active = potentiation above about 50%
Target sequence (P14416 whole entry, looked up): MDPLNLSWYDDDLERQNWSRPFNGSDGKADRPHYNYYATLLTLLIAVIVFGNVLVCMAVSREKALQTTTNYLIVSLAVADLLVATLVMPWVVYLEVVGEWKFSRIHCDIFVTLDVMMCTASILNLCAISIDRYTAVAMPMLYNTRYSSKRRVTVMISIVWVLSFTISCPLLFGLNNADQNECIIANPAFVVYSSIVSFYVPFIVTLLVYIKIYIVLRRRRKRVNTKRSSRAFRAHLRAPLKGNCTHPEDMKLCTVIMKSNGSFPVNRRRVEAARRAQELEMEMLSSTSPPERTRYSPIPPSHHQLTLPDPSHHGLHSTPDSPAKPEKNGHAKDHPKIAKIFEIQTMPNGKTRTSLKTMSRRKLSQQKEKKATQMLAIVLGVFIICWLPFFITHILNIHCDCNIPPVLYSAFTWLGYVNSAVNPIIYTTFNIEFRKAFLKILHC
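D2 cells co-treated with compound plus 50 nM dopamine (EC20) for 90 min at 37 deg C to detect potentiation. Beta-arrestin recruitment was read as enzyme-fragment luminescence after 1 h at ambient temperature. Full response was set by 57 uM dopamine.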
D2 ag-1 – D2 dopamine receptor (human) agonism. HEK293 T-REx D2 cells, calcium flux agonist mode. actives 0.53% (n = 340,000). activation, % at 2 µM. P14416. AID 485358;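 active = activation over 3 SD above normal in the single-dose calcium agonist read, cut at about 30% in these data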; note: 0% is about no effect
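Calcium-flux readout, 1 cycle/sec over 180 s following compound pin transfer, in inducible HEK293 Trex D2 cells (force-coupled); dopamine controls included. Positive calcium responses during this window marked compounds as potential agonists.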
D2 PAM-2 – positive allosteric modulators of human D2 dopamine receptor. P14416. HEK293 T-REx D2, calcium flux, EC20 dopamine potentiation. potentiation, % at 10 µM. actives 0.34% (n = 340,000). AID 485347;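 active = potentiation over 3 SD above the plate norm, cut at about 30% in these data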; note: 0% is about no effect
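Tetracycline-induced Hek293 Trex D2 cells, force-coupled to calcium, loaded with no-wash calcium dye. Compound added with 180 s kinetic read for agonism, then EC20 dopamine and a further 180 s read for potentiation.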
D2 ag-2 – agonists of human D2 dopamine receptor (beta-arrestin); P14416; DiscoveRx PathHunter D2 beta-arrestin, luminescence, 90 min; 100% = 57 uM dopamine signal; activation, % (no concentration beside the values); actives 0.084% (n = 360,000); in the data active = activation above about 40%
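DiscoveRx PathHunter D2 beta-arrestin cells (2,100/well) attached overnight, then compound-stimulated 90 min at 37 C in HBSS/10 mM HEPES/0.1% Tween-20 buffer; beta-galactosidase complementation read by luminescence after 1 h at ambient temperature. Dopamine 57 uM final (EC100) as control.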
D2 antagonist – antagonists of human D2 dopamine receptor; HEK293 TREx D2 cells, calcium flux, dopamine EC80; inhibition, % at 10 µM; actives 2% (n = 340,000); AID 485344; in the data active = inhibition above about 30%; inactive = below that, where a call was filed; note: 0% is about no effect
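Antagonism is scored as inhibition of an EC80 dopamine-evoked calcium signal in a force-coupled, tetracycline-inducible HEK293 T-REx D2 line, with compound present 180 s before agonist.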
The depositor's hits bear a star.

Screening CC(C)Oc1ccc(CNS(=O)(=O)c2csc(C(N)=O)c2)cc1 returned D2 PAM-1 -8, D2 ag-1 -1, D2 PAM-2 1, D2 ag-2 5 and D2 antagonist 2.
CCOc1ccc(NC(=O)CN2CCN(CC(=O)Nc3ccc(OC)cc3OC)CC2)cc1 was read as D2 PAM-1 7, D2 ag-1 0, D2 PAM-2 8, D2 ag-2 6 and D2 antagonist 32*.
`O=C(NCCO)C1(c2ccc(Cl)cc2)CCCC1` gave D2 PAM-1 11, D2 ag-1 0, D2 PAM-2 3, D2 ag-2 -2 and D2 antagonist 32*.
CCCCNC(=O)c1ccc2c(=O)n(Cc3ccc(OC)cc3)c(=O)[nH]c2c1 was read as D2 ag-1 0.
Screening CC1CCCN(CCCOc2ccccc2-c2ccccc2)C1 (stereo not given) returned D2 PAM-1 -21, D2 ag-1 -1, D2 PAM-2 -28, D2 ag-2 -2 and D2 antagonist 73*.
Screening CCC(C(=O)Nc1cccc(S(=O)(=O)N(C)c2ccccc2)c1)c1ccccc1 (stereo not given) returned D2 PAM-1 -13, D2 ag-1 1, D2 PAM-2 -4, D2 ag-2 2 and D2 antagonist 13.
For COCCN(C(=O)COC(=O)/C=C/c1ccc(C(F)(F)F)cc1)c1c(N)n(Cc2ccccc2)c(=O)[nH]c1=O the results were D2 PAM-1 -9, D2 ag-1 1, D2 PAM-2 -6, D2 ag-2 -4 and D2 antagonist 45*.
For Cc1cccc(N2CCN(S(=O)(=O)c3cc(C(=O)Nc4ccccc4Cl)ccc3F)CC2)c1C the results were D2 PAM-2 -21.
CCOC(=O)CNC(=O)CSc1nnc(-c2ccc(OC)cc2)n1CC was read as D2 PAM-1 -10, D2 ag-1 1, D2 PAM-2 9, D2 ag-2 -1 and D2 antagonist 35*.
Screening CCOc1ccc(-c2c(C(=O)N/N=C/c3cccs3)nnn2-c2nonc2N)cc1 returned D2 PAM-1 -9, D2 ag-1 1, D2 PAM-2 23, D2 ag-2 inconclusive and D2 antagonist 16.
For COc1ccc(-c2noc(CSc3nnc(C)n3-c3ccc(C)c(C)c3)n2)c(OC)c1 the results were D2 ag-1 -1 and D2 PAM-2 -4.
For COc1ccc(S(=O)(=O)N2CCOC23CCN(C(=O)c2ccccc2OC)CC3)cc1 the results were D2 PAM-1 -1, D2 ag-1 0, D2 PAM-2 5, D2 ag-2 0 and D2 antagonist 8.
Screening O=C(O)C(C(O)c1ccc([N+](=O)[O-])cc1)[n+]1ccccc1 (stereo not given) returned D2 PAM-1 -2, D2 ag-1 0, D2 PAM-2 -11, D2 ag-2 -1 and D2 antagonist -9.
For O=C(C1CC1)N1CCc2cc(Br)cc(S(=O)(=O)N3CCN(c4ccccc4)CC3)c21 the results were D2 ag-1 1 and D2 PAM-2 -2.
For COc1ccc2c(CN3CCCC3)cc(=O)oc2c1 the results were D2 PAM-1 -13 and D2 ag-2 -6.
For CC(C)C(Cl)=NOC(=O)Nc1ccc(S(N)(=O)=O)cc1 the results were D2 PAM-1 0 and D2 ag-2 -5.
Screening O=C(O)c1cc(S(=O)(=O)Nc2cccc(Oc3ccccc3)c2)ccc1Br returned D2 PAM-1 -4, D2 ag-1 -2, D2 PAM-2 39*, D2 ag-2 -2 and D2 antagonist 12.
For NC(=O)c1ccccc1N/C=C/C(=O)c1cccs1 the results were D2 PAM-1 -4, D2 ag-1 0, D2 PAM-2 31*, D2 ag-2 -7 and D2 antagonist -12.
`O=C(c1cc(S(=O)(=O)N2CCOCC2)ccc1Cl)N1CCN(c2ccccn2)CC1` gave D2 PAM-1 1, D2 ag-1 0, D2 PAM-2 -7, D2 ag-2 3 and D2 antagonist -3.
Screening CCOC(=O)N1CCN(CC(O)COCc2ccc(Cl)cc2)CC1 (stereo not given) returned D2 PAM-1 -11, D2 ag-1 1, D2 PAM-2 15, D2 ag-2 -1 and D2 antagonist -8.
Screening CCN(c1ccccc1)S(=O)(=O)c1cnc[nH]1 returned D2 PAM-1 4, D2 ag-1 1, D2 PAM-2 1, D2 ag-2 -3 and D2 antagonist 34*.
Screening O=C1CC(N2CCN(c3ccccc3)CC2)C(=O)N1c1ccc2c(c1)OCCO2 (stereo not given) returned D2 PAM-1 -16, D2 ag-1 0, D2 PAM-2 -6, D2 ag-2 -3 and D2 antagonist 38*.
`Cc1ccc(C)c(CNC(=O)c2cnc3sc(N4CCCC4)nn3c2=O)c1` gave D2 ag-1 0 and D2 PAM-2 1.
Clc1ccccc1/C=N/N1CCN(Cc2ccccc2)CC1 was read as D2 PAM-1 -6, D2 ag-1 0, D2 PAM-2 -7, D2 ag-2 0 and D2 antagonist -9.
O=S(=O)(/C=C/c1ccccc1)Nc1ccc2c(c1)OCO2 was read as D2 PAM-1 1, D2 ag-1 0, D2 PAM-2 16, D2 ag-2 -1 and D2 antagonist 34*.
S=c1[nH]nc(C2CCCCC2)n1/N=C/c1ccccc1 was read as D2 PAM-1 -7, D2 ag-1 0, D2 PAM-2 -5, D2 ag-2 -10 and D2 antagonist -10.
Screening Cc1ccc2oc(C(Cl)(Cl)Cl)cc(=O)c2c1 returned D2 PAM-1 76*, D2 ag-1 -1, D2 PAM-2 -4, D2 ag-2 9 and D2 antagonist 3.
For COc1ccc(NC(=O)c2c(NCc3ccc(N(C)C)cc3)sc3c2CCC3)cc1 the results were D2 ag-1 0 and D2 PAM-2 -7.
CCOC(=O)c1sc(/N=C/c2c(O)ccc3ccccc23)cc1C was read as D2 PAM-1 -15, D2 ag-1 -1, D2 PAM-2 1, D2 ag-2 -2 and D2 antagonist 31*.
Screening Cc1ccc(C)c(N(C)S(=O)(=O)c2ccc3[nH]cc(C(=O)NC4CCCC4)c(=O)c3c2)c1 returned D2 PAM-2 -7.
Screening O=C(NC1CCCCC1)c1ccc(-c2ccccc2[N+](=O)[O-])o1 returned D2 PAM-1 -18, D2 ag-1 -1, D2 PAM-2 -23, D2 ag-2 2 and D2 antagonist 59*.
Screening S=C(NCCc1ccccc1)N1CCc2ccccc2C1 returned D2 PAM-1 -13, D2 ag-1 -1, D2 PAM-2 -11, D2 ag-2 -2 and D2 antagonist 41*.
For COCC(=O)NCc1nc2cccnc2n1Cc1ccc(F)cc1 the results were D2 PAM-2 -8.
For O=C(OCn1nnc2ccccc2c1=O)c1ccco1 the results were D2 PAM-1 -7, D2 ag-1 0, D2 PAM-2 -6, D2 ag-2 0 and D2 antagonist -12.
